Reference: PubChem BioAssay AID1159580 (chemical genetic matrix, 2015)
The whole screen tested about 5,500 compounds, of which about 2,000 (36%) were called active. About 18% were inconclusive and are not listed. Rule as the data show it: active = normalized growth mostly below about 0.91 (no sharp cut-off); inconclusive = no clear call, values can overlap the other calls; inactive = mostly above about 0.92. Some of the results follow.

Experiment: chemical genetic growth profiling, strain panel (AID 1159580);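 also: tested at 20 µM; growth read once vehicle control cultures reached saturation at 30 °C; 1 = growth at the plate median or of vehicle wells; lower values mean less growth of the strain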
Conditions: growth OD

Measured: normalized growth

Nc1cc(-c2ccc(Cl)cc2)nc(N)n1
inactive: S. cerevisiae deletion strains, locus YAL013W, strain DEP1, stronger effect = lower value 0.997 | S. cerevisiae deletion strains, locus YBR229C, strain ROT2, stronger effect = lower value 0.991 | S. cerevisiae deletion strains, locus YDL101C, strain DUN1, stronger effect = lower value 0.995 | S. cerevisiae deletion strains, locus YDL134C, strain PPH21, stronger effect = lower value 0.959 | S. cerevisiae deletion strains, locus YDR150W, strain NUM1, stronger effect = lower value 1.02 | S. cerevisiae deletion strains, locus YEL061C, strain CIN8, stronger effect = lower value 0.995 | S. cerevisiae deletion strains, locus YGR078C, strain PAC10, stronger effect = lower value 0.999 | S. cerevisiae deletion strains, locus YHR030C, strain SLT2, stronger effect = lower value 0.963 | S. cerevisiae deletion strains, locus YHR087W, strain rtc3, stronger effect = lower value 0.993 | S. cerevisiae deletion strains, locus YJL187C, strain SWE1, stronger effect = lower value 1 | S. cerevisiae deletion strains, locus YJR043C, strain POL32, stronger effect = lower value 0.982 | S. cerevisiae deletion strains, locus YJR075W, strain HOC1, stronger effect = lower value 0.972 | S. cerevisiae deletion strains, locus YKL190W, strain CNB1, stronger effect = lower value 0.965 | S. cerevisiae deletion strains, locus YLR039C, strain RIC1, stronger effect = lower value 0.914 | S. cerevisiae deletion strains, locus YLR058C, strain SHM2 (second series), stronger effect = lower value 0.993 | S. cerevisiae deletion strains, locus YLR085C, strain ARP6, stronger effect = lower value 1.02 | S. cerevisiae deletion strains, locus YLR262C, strain YPT6, stronger effect = lower value 0.85 | S. cerevisiae deletion strains, locus YML094W, strain GIM5, stronger effect = lower value 1.03 | S. cerevisiae deletion strains, locus YMR219W, strain ESC1, stronger effect = lower value 0.991 | S. cerevisiae deletion strains, locus YMR263W, strain SAP30, stronger effect = lower value 0.996 | S. cerevisiae deletion strains, locus YNL153C, strain GIM3, stronger effect = lower value 0.992 | S. cerevisiae deletion strains, locus YNL298W, strain CLA4 (second series), stronger effect = lower value 0.992 | S. cerevisiae deletion strains, locus YNL322C, strain KRE1, stronger effect = lower value 0.99 | S. cerevisiae deletion strains, locus YNR030W, strain Alg12, stronger effect = lower value 1 | S. cerevisiae deletion strains, locus YOL006C, strain TOP1, stronger effect = lower value 0.944 | S. cerevisiae deletion strains, locus YPL055C, strain LGE1, stronger effect = lower value 1.02 | S. cerevisiae deletion strains, locus YPL241C, strain CIN2, stronger effect = lower value 0.995 | S. cerevisiae deletion strains, locus YPR135W, strain CTF4, stronger effect = lower value 0.939 | S. cerevisiae strains, strain wild type, stronger effect = lower value 0.966
